Inconclusive results are not listed. A number with no mark means an inactive call. The source made the active and inactive calls. Calls come from the whole dose curve; as a rule, active = well fitted activation curve with a large enough effect; inconclusive = small, poorly fitted or top-dose-only effect; inactive = flat fitted curve, though single readings scatter.
These molecules were tested against Cellular tumor antigen p53 (Homo sapiens) (UniProt P04637) (assay: Primary qHTS for small molecule compounds that upregulate eGFP-tagged delta133p53alpha (in C-terminal) cells. (AID 2060324;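 for GFP increase (activation): 0% = DMSO wells and 100% = 57.5 µM 5-azacytidine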)). Conditions: NCI-H358 delta133p53alpha-eGFP (C-terminal tag), GFP fluorescence imaging, 24 h; series mostly up to 57.5 µM; GFP increase (activation): at the top concentration.
Chain of Cellular tumor antigen p53 (Homo sapiens) (P04637 whole entry, looked up): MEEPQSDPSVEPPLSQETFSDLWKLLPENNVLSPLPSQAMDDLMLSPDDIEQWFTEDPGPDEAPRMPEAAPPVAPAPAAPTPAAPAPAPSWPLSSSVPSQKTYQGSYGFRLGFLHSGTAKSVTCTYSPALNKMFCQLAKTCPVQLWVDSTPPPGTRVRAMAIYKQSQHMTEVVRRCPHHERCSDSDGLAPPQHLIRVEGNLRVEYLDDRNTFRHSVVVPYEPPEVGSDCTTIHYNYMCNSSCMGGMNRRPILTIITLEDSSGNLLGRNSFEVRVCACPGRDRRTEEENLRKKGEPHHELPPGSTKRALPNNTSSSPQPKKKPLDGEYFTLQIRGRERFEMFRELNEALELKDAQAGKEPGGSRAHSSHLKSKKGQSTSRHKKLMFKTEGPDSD
Excerpt: Assay Development and Screening Technology
National Center for Advancing Translational Sciences (NCATS),
National Institute of Health (NIH), Rockville, Maryland
Cellular senescence (CS) is one of the hallmarks of aging and age-related diseases. Senescent cells are characterized by an irreversible growth arrest, an increase in senescence-associated beta-galactosidase (SA-beta-gal) activity and p16INK4a expression, an activation of the DNA damage response pathways, and the emergence of a senescence-associated secretory phenotype (SASP).
Delta133p53alpha, a human/primate-specific p53 protein isoform, delays or inhibits the induction of CS and SASP in various types of human cells, including progeria-derived fibroblasts, primary normal astrocytes, and CD8+ T lymphocytes. Induction of delta133p53alpha with small molecule compounds may provide therapeutic opportunities for inhibition of senescence/SASP-associated pathologies in progeria syndromes, astrocyte-mediated neuroprotection in neurodegenerative diseases, and possibly prevention and treatment of a wider range of senescence- and aging-associated diseases.
Here we report the development and validation of a cell-based quantitative high throughput screening (qHTS) assay in 1,536-well format. This qHTS assay uses the NCI-H358 cell line with doxycycline-inducible expression of enhanced green fluorescent protein (eGFP)-tagged delta133p53alpha, which allows efficient and highly quantitative measurement of the protein levels.
PROTOCOL TABLE (as described by Inglese J, Shamu CE and Guy RK. 2007)
SEQUENCE No. (e.g., 1, 2, 3, etc.); […] (e.g., Cells, Incubation, Reagent, etc.); VALUE; DESCRIPTION.
1; Cells; 4uL; 800 doxycycline treated cells / well in doxycycline-free media, 1536-well black, clear-bottom low base Aurora microplates.
2; Compounds; 23 nL; Kalypsis pin tool (Wako) equipped with 1536-well pin heads, 5-azacytidine positive control.
3; Incubation; 24 hr; 37C, 5% CO2; 95% relative humidity.
4; Aspiration; 1x; BioTek EL406 washer dispenser (Agilent).
5; Fixing; 3.5% paraformaldehyde, BioTek EL406 washer dispenser (Agilent).
6; Washing; 1x PBS; BioTek EL406 washer dispenser (Agilent).
7; Nuclei staining; 1:1000 dilution of Hoechst 33342 (Thermofisher), BioTek EL406 washer dispenser (Agilent).
8; Incubation; 20 min; in the dark at room temperature.
9; Washing; 2x, 1x PBS (ThermoFisher), BioTek EL406 washer dispenser (Agilent).
10; Reagent; 10 uL; 1x PBS per well, sealed with clear adhesive tape.
11; Detection; Fluorescence, Acumen eX3 laser scanning cytometer (STP Labtech), GFP filters […].
NOTES (numbers refer to sequence numbers above).
1. NCI-H358 cells expressing eGFP-tagged delta133p53alpha were grown in T75 culture flasks and treated with doxycycline for 24h, at 10 ng/ml for eGFP-D133p53a cells (N-terminal cell) and 100 ng/ml for D133p53a-eGFP cells (C-terminal cells). Cells were trypsinized, counted using a Counted 3 Automated Cell Counter (Thermo Fisher), and diluted to a concentration of 200,000 cells/ml. A Multidrop Combi Reagent Dispenser (ThermoFisher) was used to dispense 800 cells/well in […] of doxycycline-free media, into 1536-well black/clear bottom low base plates (AuroraMicroplates).
2. After plating cells, 23 nl of compound library, DMSO vehicle control or positive control (5-azacytidine) were transferred by Pin Tool (Wako). The plate map layout was the same for each plate: (column 1) non-doxycycline treated cells + DMSO vehicle control; (column 2) doxycycline treated cells + DMSO vehicle control baseline; (column 3) doxycycline treated cells + positive control 57.5 uM final concentration 5-azacytidine; (column 4) doxycycline treated cells + serial dilution of 5-azacytidine, 16-point 1:2 titration spanning 1.8 nM to […] final concentration; (columns 5-48) doxycycline treated cells + titration of library compounds.
3. Cells were incubated at 37 °C, 5 % CO2, 95% RH with breathable metal lid for 24h.
4-10. […] […]
Potency is the fitted concentration of half-maximal effect.

Compound	GFP increase (activation) [%]	Potency
CN(C)C(N)=NCCC[C@H](N)C(=O)O	-0.181	
CN(C)CCC=C1c2ccccc2C=Cc2ccccc21	-0.891	
COCc1nc2c([nH]1)c(=O)n(C)c(=O)n2CC(C)C	0.0132	
CC(C)NCC(O)COc1ccc(CCOCC2CC2)cc1 (stereo not given)	-3.9	
NC(=O)C(=O)O	-0.182	
O=C(O)C1CN(CCCP(=O)(O)O)CCN1 (stereo not given)	-0.833	
COC(=O)[C@H](NC(=O)c1cc(-c2ccccc2)nc2ccccc12)c1ccccc1	-7	
C=CCN1CCc2c(cc(O)c(O)c2Br)[C@@H](c2ccccc2)C1	2.81	
C/C(=C\c1ccc(C(=O)O)cc1)c1ccc2c(c1)C(C)(C)CCC2(C)C	2.64	
CN1CCC(=C2c3ccccc3CC(=O)c3sccc32)CC1	3.43	
CC#C[C@]1(O)CC[C@H]2[C@@H]3CCC4=CC(=O)CCC4=C3[C@@H](c3ccc(N(C)C)cc3)C[C@@]21C	2.51	
CC(=O)NNC(=O)N1Cc2ccccc2Oc2ccc(Cl)cc21	-4.94	
C[C@]12CC[C@@H]3c4ccc(O)cc4C[C@@H](CCCCCCCCCS(=O)CCCC(F)(F)C(F)(F)F)[C@H]3[C@@H]1CC[C@@H]2O (stereo not given in full)	-9.52	
C[N+](C)(C)CCOC(=O)CCC(=O)OCC[N+](C)(C)C	-0.215	
NC(Cc1cccc(-c2ccccc2CP(=O)(O)O)c1)C(=O)O (stereo not given)	-5.8	
COCCOc1cc2ncnc(Cl)c2cc1OCCOC	3.65	
CC(C)NC[C@H](O)COc1ccc(CC(N)=O)cc1	-1.56	
Nc1cc(Cl)c(NC2=NCCN2)c(Cl)c1	-4.92	
CC1(C)C(=O)N(CCN2CCC(C(=O)c3ccc(F)cc3)CC2)c2ccccc21	-7.71	
Cc1oncc1C(=O)Nc1ccc(C(F)(F)F)cc1	0.268	

Compound	GFP increase (activation) [%]	Potency
N=S(=O)(O)Cc1noc2ccccc12	-2.85	
O=c1ccc2ccc(O)c(O)c2o1	1.79	
O=C(O)C1=CCCNC1	0.47	
O=C(O)CCCC[C@@H]1CCSS1	-0.116	
CC(C)c1ccc2c(c1)c(SC(C)(C)C)c(CC(C)(C)C(=O)O)n2Cc1ccc(Cl)cc1	-4.01	
Cn1cc(C(=O)OCC2CCN(CCNS(C)(=O)=O)CC2)c2ccccc21	-10.2	
NC1(C(=O)O)CCCCC1	-10.2	
CC(N)(Cc1ccc(O)c(O)c1)C(=O)O (stereo not given)	-6.11	
S=c1[nH]c(-c2ccccc2)cn1-c1ccccc1	-6.2	
c1ccc(C(NCc2cccnc2)(c2ccccc2)c2ccccc2)cc1	-0.133	
O=C1NC(=O)c2c1c(-c1ccccc1)cc1[nH]c3ccc(O)cc3c21		26.9 µM (active)
CNS(=O)(=O)CCc1ccc2[nH]cc(C3CCN(C)CC3)c2c1	5.49	
CC(C)Cc1ccc([C@H](C)C(=O)O)cc1	-8.83	
CC(C)(Oc1ccc(C2CC2(Cl)Cl)cc1)C(=O)O (stereo not given)	-3.61	
CN1C2CCC1CC(OC(c1ccccc1)c1ccccc1)C2 (stereo not given)	-0.905	
CC(C)Cn1c(=O)n(C)c(=O)c2[nH]cnc21	-11.3	
Cc1cc(C(C)(C)C)c(O)c(C)c1CC1=NCCN1	-3.79	
CC(=O)/C(C)=N/O	2.59	
CN(C(=O)CCCOc1ccc2[nH]c(=O)ccc2c1)C1CCCCC1	-9.8	
O=c1[nH]cc(F)c(=O)[nH]1	7.4	

— PubChem BioAssay (NCATS)
